# Screening data from PubChem.
# Shown are actives, neighbours in structure and some others; about 6.2% of the full set was active somewhere.
# S2 tox: reduces viability in counter-screen for ATXN expression inhibitors; S2 cells (HEK-293 line with an ATXN2-luciferase reporter) viability, CellTiter-Fluor protease fluorescence, 24 h; Potency, µM (doses to about 56.7 µM), usual class: cytotoxic; 0.49% of 400,000 active; AID 651635; note: nearly all actives have a fitted effect of over 40% in size
# HT1080 IDH1KD tx: kills HT-1080 cells with IDH1 knockdown; HT-1080 IDH1 knockdown viability, ATP luminescence, 48 h; Potency, µM (highest dose often 46.1 µM), for inactives: at the highest dose activity, negative = toxicity, hits mostly cytotoxic; AID 686971; 2% of 360,000 active;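 note: 0% = DMSO wells and -100% = cell-free medium wells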
#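 % activity derives from luminescence (CellTiter-Glo), normalised to DMSO and no-cell wells. HT-1080-IDH1KD cells, 750/well, had 48 h compound exposure at 37 °C.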
# KB-V1 MDR tox: KB-V1 MDR subline cytotoxicity; 3.4% of 400,000 active; AID 1347076; Potency, µM (titrated, usually from 46.1 µM), hits mostly cytotoxic; KB-V1 MDR cells viability, CellTiter-Glo, 72 h; note: % is set by controls: 0 for no effect and ±100 for the full control effect; nearly all actives have a fitted effect of over 60% in size
#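 Cells of the MDR subline KB-V1 are plated, dosed with compound at multiple concentrations, and incubated 72 h at 37 degrees C; CellTiter-Glo is then added and luminescence read after 10 min.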
# HT1080-NT tox: kills 2HG-producing HT-1080-NT fibrosarcoma cells; 1.6% of 360,000 active; HT-1080-NT fibrosarcoma viability, CellTiter-Glo ATP luminescence, 48 h; Potency, µM (top dose mostly 46.1 µM), for inactives: at the top dose activity, negative = less viability, usual class: cytotoxic;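 note: NT is the 2HG producing partner of a matched IDH1 knockdown line; 0% = DMSO-treated cells and -100% = media-only wells without cells; nearly all actives have a fitted effect of over 55% in size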
#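 Compounds were tested in concentration-response format on HT-1080-NT cells for 48 hours at 37 degrees C. Cell viability came from CellTiter-Glo luminescence; curves were classified by r2, response magnitude and activity.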
# KB-3-1 cytotox: KB-3-1 parental cell cytotoxicity | AID 1347075 | 1.4% of 400,000 active | Potency, µM (titrated, usually from 46.1 µM), actives largely listed as cytotoxic | KB-3-1 viability, CellTiter-Glo ATP luminescence, 72 h; note: % is set by controls: 0 for no effect and ±100 for the full control effect; nearly all actives have a fitted effect of over 60% in size
#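 KB-3-1 parental drug-naive adenocarcinoma cells in DMEM/10% FBS, incubated 72 h at 37 C with pin-transferred compounds across a concentration series. Viability by CellTiter-Glo luminescence; concentration-response curves fitted after normalization.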
# ATXN2 expr inh: inhibitors of ATXN2 expression; Potency, µM (top dose mostly 57 µM), for inactives: at the highest dose activity change, negative = inhibition, most hits filed as inhibitors; 0.72% of 360,000 active; HEK-293 ATXN2-luciferase reporter, luminescence, 24 h; AID 1745845; note: % is set by controls: 0 for no effect and ±100 for the full control effect; nearly all actives have a fitted effect of over 55% in size
#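 qHTS (up to 57 uM final) was run with 24 h compound exposure of reporter cells at 37 °C. Each well was multiplexed: SteadyGlo luminescence measured ATXN2-luciferase expression after a fluorogenic Gly-Phe-AFC viability readout (25 uM final).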
# The depositor's hits bear a star; i = inactive; ? = inconclusive; / = not tested or not shown. Calls come from the whole dose curve; as a rule, active = well fitted curve in the direction sought with a large enough effect; inconclusive = small, poorly fitted or top-dose-only effect, or another doubt; inactive = no such curve, though single readings can be large; an effect the other way counts as inactive or inconclusive. Potency is the fitted concentration of half-maximal effect.
SMILES,S2 tox,HT1080 IDH1KD tx,KB-V1 MDR tox,HT1080-NT tox,KB-3-1 cytotox,ATXN2 expr inh
Cc1ccc(S(=O)(=O)N2CCN(c3nc(-c4ncco4)nc4ccccc34)CC2)cc1,/,-7%,/,-9%,/,/
CCc1cccc(C)c1NC(=O)Cn1c(=O)cc(C(F)(F)F)c2c(C)nn(C)c21,i,/,i,/,i,10%
O=[N+]([O-])c1cc(-c2nc(-c3ccccc3)no2)ccc1NC1CCCCC1,i,/,?,/,i,9%
CC(=O)Nc1ccc(-c2ccnc3c2CC(C(=O)Nc2cccc(Oc4ccccc4)c2)O3)cc1 (centres undefined),?,15µM*,?,?,?,?
COc1cc2c(C#N)c(N3CCCC3)nc(N)c2c(N)n1,i,-2%,?,-2%,i,9%
Cc1ccc(-c2nnc(Nc3ccc(C(N)=O)cc3)c3ccccc23)cc1S(N)(=O)=O,i,/,?,/,i,-12%
Cc1ccc(S(=O)(=O)Nc2ccc(Cl)cc2)cc1NC(=O)c1cc2c(s1)CCCC2,?,?,15µM*,?,i,-14%
CC(=O)c1ccc(N2CCN(C(=O)c3ccccc3SCC(=O)NCc3ccco3)CC2)c(F)c1,i,-7%,21µM*,-8%,i,7%
Cc1cc(Br)cn2c(Cc3cccc(F)c3)c(-c3ccccc3)nc12,?,-29%,i,?,i,-6%
O=c1nc(N/N=C/c2ccccn2)cn[nH]1,i,?,i,?,?,6.3µM*
COc1cc(Nc2c3c(nc4ccccc24)CCCC3)cc(OC)c1OC,?,?,i,?,?,35%
CCOC(=O)CNC(=O)c1sc2ncnc(N3CCc4ccccc4C3)c2c1C,i,-21%,15µM*,-11%,i,5%
Cc1cccc(C)c1N1C(=O)c2ccccc2NC(=O)C1C(=O)NCCc1ccccc1 (centres undefined),/,5%,i,10%,i,/
COc1cc(OC)c(OC)cc1NC(=O)CC1COc2ccccc2O1 (centres undefined),i,6%,15µM*,5%,i,6%
COc1cc(C(CC(=O)Nc2cc(C)ccc2C)N2Cc3ccccc3C2=O)cc(OC)c1OC (centres undefined),i,/,i,/,i,13%
Cc1cccc(CNC(=O)C2CCC(=O)N(CC3CCCCC3)C2)c1 (centres undefined),i,7%,?,7%,i,/
CCc1nnc(NC(=O)CSc2nc(-c3ccccc3)c(-c3ccccc3)o2)s1,i,14%,?,13%,5.2µM*,-18%
COc1ccc(C(=O)Nc2ccc(Cl)c(S(=O)(=O)N3CCOCC3)c2)cc1,?,-4%,7.3µM*,3.7µM*,?,?
Cc1ccc(C(=O)c2oc3ccccc3c2NC(=O)COc2ccccc2C)cc1,i,/,i,/,i,8%
CCN1CCc2nc3sc(C(=O)c4ccccc4)c(N)c3cc2C1,?,/,?,/,8.2µM*,5%
CCc1ccc2nc(NC(=O)c3cc(C)on3)sc2c1,i,6.5µM*,8.2µM*,9.2µM*,7.3µM*,30%
COc1cc(Cl)c(C)cc1NC(=O)CN1C(=O)C2CCCCC2C1=O (centres undefined),i,-2%,23µM*,1%,i,5%
COc1ccc(C(=O)NCCc2nnc3n2CCN(CC2CC=CCC2)CC3)cc1 (centres undefined),i,/,/,/,/,/
COc1cc(C(=O)NC2CC3CCCC(C2)N3CC(=O)Nc2ccccc2)cc(OC)c1OC (centres undefined),i,-10%,i,1%,i,-10%
CS(=O)(=O)Nc1cccc(C2=NN(S(C)(=O)=O)C(c3ccc4c(c3)OCO4)C2)c1 (centres undefined),i,?,i,?,15µM*,22%
SMILES,S2 tox,HT1080 IDH1KD tx,KB-V1 MDR tox,HT1080-NT tox,KB-3-1 cytotox,ATXN2 expr inh
COc1ccc(-c2cc(C(F)(F)F)nc(N3CCOCC3)n2)cc1OC,i,2%,?,1%,i,-5%
O=C(CSc1nnc(-c2ccc(Cl)cc2)n1Cc1ccco1)Nc1ccc2c(c1)OCCO2,?,?,4.1µM*,-23%,i,-20%
CC(C)NC(=O)[C@@H]1C[C@@H](Sc2ccccn2)CN1C1CCN(C)CC1,i,/,/,/,/,/
O=C(Nc1ccc2c(c1)OCO2)C1Cc2c(-c3ccc4c(c3)OCO4)ccnc2O1 (centres undefined),?,4.1µM*,8.2µM*,?,?,?
Cc1ccc(/C=N/NC(=O)c2cc(-c3ccccc3)nc3ccccc23)o1,i,?,i,?,i,-18%
COc1cc(N2CCC(C(N)=O)CC2)ccc1Nc1nc(N)c(Cl)c(Nc2ccccc2S(=O)(=O)C(C)C)n1,/,/,/,/,/,-15%
CC(C)c1ccc(NC(=O)Nc2nc(C(N)C(C)C)cs2)cc1 (centres undefined),?,?,?,21µM*,?,?
COc1ccccc1OCC(=O)Nc1cc(Cl)ccc1N1CCCCC1,i,-6%,15µM*,-8%,i,-1%
CCN(CC)c1ccc(NC(=O)c2cccc(F)c2)c(C)c1,i,16µM*,?,?,5.8µM*,-6%
COc1cccc(C(C(=O)NC2CCCC2)N(C(=O)c2ccco2)c2ccccc2F)c1OC (centres undefined),i,0%,?,-6%,i,1%
CCN(Cc1ccccc1)S(=O)(=O)c1ccc(C(=O)N(CCCN(C)C)c2nc3cc(C)cc(C)c3s2)cc1,25µM*,23µM*,?,16µM*,?,?
Cc1cc(C)c2nc(NC(=O)c3ccc([N+](=O)[O-])o3)sc2c1,i,-18%,i,11%,i,-14%
Oc1ccc(Br)cc1-c1nc2cnccn2c1NC1CCCCC1,i,-18%,i,?,i,-26%
COC(=O)[C@@]12C[C@@H](CC(=O)NCc3ccc(C)o3)C(=O)N(Cc3ccc4c(c3)OCO4)C1=CCC(C)(C)C2,/,?,?,?,i,/
Cc1cc(C)c(S(=O)(=O)/N=C2\C=C(Nc3ccc(C(=O)O)cc3)C(=O)c3ccccc32)c(C)c1,?,4.1µM*,i,8.2µM*,?,28µM*
O=C(Nc1cccn(Cc2c(Cl)cccc2Cl)c1=O)c1c(Cl)cccc1Cl,i,-9%,3.7µM*,-8%,21µM*,-23%
